Bioassay records: PubChem, The Scripps Research Institute Molecular Screening Center
A selection: hits, their analogues and other compounds. The true share with any hit is near 2.4%.
M1 antag: human M1 muscarinic receptor antagonists, primary screen, CHO-K1 cells, Fluo-8 calcium fluorescence, 1536-well. Muscarinic acetylcholine receptor M1 (Homo sapiens), P11229. CHO-K1 hM1, ACh EC80 antagonist. inhibition, % at 3 µM. hit rate 1.3% among 360,000;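 active = percent inhibition above its own plate's cutoff, namely the mean of that plate's compound wells plus 3 SD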;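 also: peak over basal fluorescence ratio during 140 s after agonist addition; 0% = ACh EC80 plus DMSO and 100% = DMSO alone without agonist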
Target sequence (P11229 whole entry, looked up): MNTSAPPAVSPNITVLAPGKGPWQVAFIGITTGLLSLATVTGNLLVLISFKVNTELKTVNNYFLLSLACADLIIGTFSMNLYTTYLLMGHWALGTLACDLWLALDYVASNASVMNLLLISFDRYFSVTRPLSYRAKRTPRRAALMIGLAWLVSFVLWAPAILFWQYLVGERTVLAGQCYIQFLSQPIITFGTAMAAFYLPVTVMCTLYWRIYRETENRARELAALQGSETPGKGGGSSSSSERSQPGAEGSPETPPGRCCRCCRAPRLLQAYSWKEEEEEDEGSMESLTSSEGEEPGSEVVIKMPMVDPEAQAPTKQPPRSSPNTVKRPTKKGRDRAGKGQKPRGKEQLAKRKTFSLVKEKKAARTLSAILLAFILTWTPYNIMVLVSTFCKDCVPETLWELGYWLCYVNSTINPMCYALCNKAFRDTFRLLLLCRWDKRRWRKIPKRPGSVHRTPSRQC
CHO-K1 Ca PAM: nonselective calcium activators in parental CHO-K1 cells, primary screen, counter-screen for M1 PAM project, cell-based, Fluo-8 calcium fluorescence, full deck, 1536-well; ATP EC20; 0% at ATP EC20, 100% at ATP max; activation, % at 3 µM; hit rate 0.02% among 360,000; AID 602247, 2012;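 active = activation above the run cutoff, the mean activation of all test compounds plus 3 SD, cut at about 40% in these data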;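 also: peak over basal fluorescence ratio in a 140 s read after ATP addition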
CHO-K1 Ca antag: counter-screen for M1 antagonists: effect in parental CHO-K1 cells; ATP-induced calcium, Fluo-8 fluorescence; inhibition, % at 3 µM; hit rate 0.6% among 360,000;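 active = inhibition above a per-plate cutoff, the plate's mean sample inhibition plus 3 SD, cut at about 24% in these data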;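 also: 0% = DMSO plus EC80 ATP and 100% = DMSO alone without ATP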
CHRM1 agonist: human M1 muscarinic receptor agonists, primary screen, Fluo-8 calcium fluorescence, CHO-K1 cells, HTS | Muscarinic acetylcholine receptor M1 (Homo sapiens), P11229 | CHO-K1 hM1, agonist mode; 0% DMSO, 100% acetylcholine EC100 | activation, % at 3 µM | hit rate 0.33% among 360,000 | AID 588814, 2011;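 active = activation above the run's mean compound activation plus 3 SD, cut at about 16% in these data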;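 also: peak over basal fluorescence ratio within a 140 s kinetic read after compound addition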
CHRM1 PAM: human M1 muscarinic receptor positive allosteric modulators, primary screen, CHO-K1 cells, Fluo-8 calcium fluorescence, 1536-well. Muscarinic acetylcholine receptor M1 (Homo sapiens), P11229. CHO-K1 hM1, ACh EC20; 0% = ACh EC20, 100% = maximal ACh. activation, % at 3 µM. hit rate 0.088% among 360,000. AID 588819, 2011; in the data active = activation above about 19%, passing the limit was not always enough
M1 ag parental: counter-screen for M1 agonists: effect in parental CHO-K1 cells. activation, % at 3 µM. Fluo-8 calcium fluorescence; scaled to maximal ATP response, vehicle zero. hit rate 0.48% among 360,000; in the data active = activation above about 15%;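 also: untransfected CHO-K1 host cells lacking M1 receptor as counterscreen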
Numbers without * were called inactive.

SMILES | M1 antag | CHO-K1 Ca PAM | CHO-K1 Ca antag | CHRM1 agonist | CHRM1 PAM | M1 ag parental
CCN1CCN(C(=O)c2cc(COc3ccc4ncccc4c3)on2)CC1 | 10 | 14 | -4 | 3 | -2 | 11
CC1(C)CC(=O)c2c(O)cc(OCc3ccc(Br)cc3)cc2O1 | -3 | 27 | -20 | -7 | 0 | 2
C/C(Cn1nc([N+](=O)[O-])cc1C)=N\NC(=O)c1ccc(O)cc1O | -9 | 23 | -24 | -5 | 7 | 2
OC1(c2ccc(OC(F)F)cc2)CSC(=Nc2cccnc2)N1C1CC1 (stereo not given) | 21* | 3 | 12 | 1 | -16 | 8
CCC1CCCCN1CCCNC(=O)CN1C(=O)CSc2ccc(S(=O)(=O)N3CCC(C)CC3)cc21 (stereo not given) | 39* | -4 | -7 | -6 | -14 | 0
Nc1ccc(-n2nncc2-c2ccc(Cl)cc2)cc1 | -8 | 5 | 3 | -4 | 7 | 17*
O=C(NCc1ccccc1)c1ccccc1NC(=O)C1CCCCC1 | 0 | -17 | 7 | -3 | 2 | 2
Cn1c(=O)n(CCO)c(=O)c2c1nc(Br)n2Cc1ccccc1 | -5 | -9 | -1 | -6 | 2 | 1
OC(CNCC(c1ccc(Cl)cc1Cl)c1c[nH]c2ccccc12)c1ccccc1 (stereo not given) | -3 | 15 | 2 | -2 | 9 | 16*
CCOC(=O)C1CCCN(CC(=O)Nc2cccc(C(C)=O)c2)C1 (stereo not given) | -3 | 19 | -10 | -3 | 8 | 1
COc1cc(Cn2c3ccc(NC(=O)CCc4ccc(O)cc4)cc3c(=O)n2C)ccc1F | -6 | 7 | -4 | -6 | -2 | 1
CC(C)OC(=O)Nc1ccc2c(c1)N(C(=O)N1CCN(C)CC1)c1ccccc1CC2 | 78* | 8 | -6 | 2 | -23 | 2
CC(C)N(C(=S)Nc1cccnc1)c1ccccc1 | -9 | 11 | -7 | -2 | 8 | 1
COc1ccccc1C(=O)NC(=S)NNC(=O)c1sc2ccccc2c1Cl | 3 | 3 | -3 | 0 | -8 | 0
COC(CNC(=O)C(=O)NCC1CCCN1S(=O)(=O)c1cccs1)OC (stereo not given) | -5 | 10 | -3 | 0 | 9 | 0
CN(C)CC/C=C1\c2ccccc2Sc2cc(F)c(Cl)cc21 | 100* | 25 | -5 | -3 | -24 | 2
COc1ccc(NCC(=O)NN=C2CCS(=O)(=O)c3ccc(F)cc32)cc1 | 4 | 15 | -7 | 0 | -2 | 2
O=C(Nc1ccc(Cl)cc1)Nc1csc([N+](=O)[O-])c1 | 29 | 2 | 16 | 8 | -3 | 16*
CN(C)c1cc[n+](CC(=O)c2ccc(Br)cc2)cc1 | 10 | 7 | -13 | -4 | -4 | -1
COc1cc(/C=C2\SC(=S)N(Nc3ccccc3)C2=O)ccc1O | 24 | 8 | 24* | 23* | -11 | 27*
CCOC(=O)C(Cc1ccc(NC(=O)/C(=C/c2ccccc2)NC(=O)c2ccccc2)cc1)N1C(=O)c2ccccc2C1=O (stereo not given) | 15 | -13 | 9 | -1 | -3 | 3
CC(C)(C)c1ccc(NC(=O)c2cc(C3CCCN(C(=O)CCc4ccccc4)C3)on2)cc1 (stereo not given) | -5 | -10 | 9 | 10 | 17 | 1
COc1ccc(C(=O)NC(C(=O)OCC(=O)Nc2sccc2C(N)=O)C(C)C)cc1 (stereo not given) | 11 | -13 | 1 | 2 | -1 | 7
Cc1onc(-c2ccccc2)c1NC(=O)Nc1ccc(OC(F)F)cc1 | 1 | -6 | 10 | -1 | -3 | 25*
CC(=O)OCC(=O)[C@@]1(O)CC[C@H]2[C@@H]3CCC4=CC(=O)C=C[C@]4(C)[C@@]3(Cl)[C@@H](Cl)C[C@@]21C | -21 | 22 | -16 | 37* | -14 | 0
SMILES | M1 antag | CHO-K1 Ca PAM | CHO-K1 Ca antag | CHRM1 agonist | CHRM1 PAM | M1 ag parental
O=C(CCN1C(=O)/C(=C/c2ccccc2F)SC1=S)NCCc1ccc(O)cc1 | 32* | 12 | 10 | 3 | -12 | 16*
O=C(c1cc(COc2cccc(C(F)(F)F)c2)on1)N1CCC(Oc2cccnc2)CC1 | 37* | -25 | 24* | 2 | -14 | 14
CCCC1C2C(=O)N(c3cccc(C)c3)C(=O)C2ON1c1ccccc1 (stereo not given) | -1 | 7 | 0 | 0 | 4 | 17*
Cc1ccc(N/N=C(\C#N)C(N)=S)cc1C | 5 | -2 | 7 | 0 | 1 | 16*
Cc1ccc(Cn2c(O)c(N=O)c3ccccc32)cc1 | -5 | -14 | 19 | 20* | 9 | 2
Fc1ccccc1CN1CCCN(C(=S)Nc2cccc(Cl)c2)C1 | 29* | -9 | 19 | 10 | -13 | 8
COc1ccc(N2CCN(C(=O)CCS(=O)(=O)c3ccc(OC)cc3)CC2)cc1 | 2 | 20 | -11 | -5 | -1 | 3
N#C/C(=C\c1ccc(N2CCOCC2)o1)C(=O)NC1CCCCC1 | 4 | 12 | 0 | 15 | -3 | 16*
O=C(Nc1ccc(C(=O)NCCCN2CCN(c3ccc(F)cc3)CC2)cc1)C1=CSCCO1 | -6 | 7 | 23 | 17* | -1 | 13
CCOc1ccc(NC(=S)Nc2ccccc2C2CC2)cc1 | 10 | -15 | 26* | -6 | -9 | 0
